Results from PubChem BioAssay (Tox21).
Records with an inconclusive call do not appear. The source made the active and inactive calls. Unless noted, calls follow the shape of the dose curve; as a rule, active = well fitted curve in the direction sought with a large enough effect in the repeat runs; inconclusive = weak or mixed curves; inactive = no such curve, though single readings can be large; an effect the other way counts as inactive or inconclusive.

Legend:
[1] = qHTS assay to identify small molecule agonists of the peroxisome proliferator-activated receptor delta (PPARd) signaling pathway - cell viability counter screen (AID 743211); also: % is scaled to controls: 0 for no effect and ±100 for the full control effect; nearly all actives have a fitted effect of over 55% in size
In short: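 qHTS cell viability: PPARd-bla HEK293H; 17 h cpd, 37C; CellTiter-Glo, luminescence at 30 min RT.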

[2] = qHTS assay to identify small molecule antagonists of the peroxisome proliferator-activated receptor delta (PPARd) signaling pathway - cell viability counter screen (AID 743213); also: % is scaled to controls: 0 for no effect and ±100 for the full control effect; nearly all actives have a fitted effect of over 50% in size
In short: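 Viability counter-screen, qHTS format: PPARd-bla HEK293H, L165041 300 nM final, 17 h compound exposure at 37 C, CellTiter-Glo luminescence after 30 min RT.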

[3] = qHTS assay to identify small molecule agonists of the farnesoid-X-receptor (FXR) signaling pathway - cell viability counter screen (AID 743218); also: % is scaled to controls: 0 for no effect and ±100 for the full control effect; nearly all actives have a fitted effect of over 45% in size
In short: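 HEK 293T FXR-bla cells; 5 h pre-incubation, 16 h compound exposure at 37 C; LiveBLAzer substrate 2 h RT, then CellTiter-Glo 30 min RT, luminescence.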

[4] = qHTS assay to identify small molecule antagonists of the farnesoid-X-receptor (FXR) signaling pathway - cell viability counter screen (AID 743221; active = well fitted cell-killing curve with a large enough effect in the repeat runs, not every such curve was filed as active; also: % is scaled to controls: 0 for no effect and ±100 for the full control effect; nearly all actives have a fitted effect of over 50% in size)
In short: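 After a 5 h settling period, FXR-bla HEK 293T cells receive compound and chenodeoxycholic acid (50 uM final) and incubate 16 h at 37 C; CellTiter-Glo luminescence, read after 30 min at room temperature, reports cell viability.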

[5] = biological target: Vitamin D3 receptor (Homo sapiens) (UniProt P11473); test: qHTS assay to identify small molecule agonists of the vitamin D receptor (VDR) signaling pathway (AID 743222; calls by dose curve; also: % is scaled to controls: 0 for no effect and ±100 for the full control effect)
Chain of Vitamin D3 receptor (Homo sapiens) (P11473 whole entry, looked up): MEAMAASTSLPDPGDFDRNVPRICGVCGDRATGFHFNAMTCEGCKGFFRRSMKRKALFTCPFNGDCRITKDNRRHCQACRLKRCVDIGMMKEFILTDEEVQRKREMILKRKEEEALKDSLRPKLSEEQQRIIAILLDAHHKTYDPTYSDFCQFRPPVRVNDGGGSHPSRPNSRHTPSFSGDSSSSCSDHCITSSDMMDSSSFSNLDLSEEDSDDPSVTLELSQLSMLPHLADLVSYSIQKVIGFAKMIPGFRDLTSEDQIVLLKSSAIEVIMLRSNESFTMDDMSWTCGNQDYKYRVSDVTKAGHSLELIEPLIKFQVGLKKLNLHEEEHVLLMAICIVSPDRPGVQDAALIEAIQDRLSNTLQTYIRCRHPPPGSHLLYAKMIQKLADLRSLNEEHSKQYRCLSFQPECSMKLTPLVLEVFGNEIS
In short: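 VDR-bla cells, 2,000/well; 4 h preincubation 37C; cpd (DMSO) 16 h; LiveBLAzer B/G substrate 2 h RT; fluorescence intensity read.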

[6] = biological target: Vitamin D3 receptor (Homo sapiens) (UniProt P11473); test: qHTS assay to identify small molecule antagonists of the vitamin D receptor (VDR) signaling pathway (AID 743223; active = well fitted inhibition curve with a large enough effect in the signal ratio in the repeat runs, not every such curve was filed as active; the % refers to the signal ratio; also: % is scaled to controls: 0 for no effect and ±100 for the full control effect)
In short: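 Reporter line VDR-bla; stimulus 1alpha,25-(OH)2 vitamin D3, 3 nM final; compound co-addition, 16 h 37C/5% CO2; LiveBLAzer B/G substrate 2 h RT; fluorescence intensity.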

[7] = qHTS assay to identify small molecule agonists of the vitamin D receptor (VDR) signaling pathway - cell viability counter screen (AID 743224); also: series mostly up to about 63 µM; % is scaled to controls: 0 for no effect and ±100 for the full control effect; nearly all actives have a fitted effect of over 50% in size
In short: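 Luminescence from CellTiter-Glo, read after 30 min at room temperature, reports viability of VDR-bla cells treated with compounds for 16 h at 37C in the wells used for the beta-lactamase FRET read.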

[8] = qHTS assay to identify small molecule antagonists of the vitamin D receptor (VDR) signaling pathway - cell viability counter screen (AID 743225); also: % is scaled to controls: 0 for no effect and ±100 for the full control effect; nearly all actives have a fitted effect of over 50% in size
In short: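 Parallel cytotoxicity test: VDR-UAS-bla HEK 293T, 3 nM (final) 1-alpha,25-dihydroxyvitamin D3 with test compound, 16 h, 37C. Endpoint is CellTiter-Glo luminescence in the same wells.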

[9] = qHTS assay to identify small molecule agonists of the NFkB signaling pathway - cell viability counter screen (AID 1159515; calls by dose curve; also: series mostly up to about 61 µM; % is scaled to controls: 0 for no effect and ±100 for the full control effect; nearly all actives have a fitted effect of over 55% in size)
In short: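 Luminescence from CellTiter-Glo (30 min, room temperature) gives viability, measured in the same wells as the beta-lactamase reporter read. Cells were NFkB-bla ME-180, 2,000 per well, treated 5 hr with compounds.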

[10] = qHTS assay to identify small molecule agonists of the endoplasmic reticulum stress response signaling pathway (AID 1159516; active = well fitted activation curve with a large enough effect in the signal ratio in the repeat runs, not every such curve was filed as active; the % refers to the signal ratio; also: % is scaled to controls: 0 for no effect and ±100 for the full control effect)
In short: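 Read-out is beta-lactamase cleavage of a FRET substrate (405 nm excitation; 460 and 530 nm emissions) in ESRE-bla HeLa cells after a 5 hr compound exposure at 37 C. Substrate incubation ran 2 hr at room temperature.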

[11] = qHTS assay to identify small molecule agonists of the endoplasmic reticulum stress response signaling pathway - cell viability counter screen (AID 1159517; calls by dose curve)
In short: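 ESRE-bla HeLa cells, 1,500 per well, seeded overnight then treated with compounds for 5 hr at 37 C. After the beta-lactamase read, viability in the same wells is measured by CellTiter-Glo luminescence after 30 min at room temperature.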

[12] = qHTS assay to identify small molecule antagonists of the retinoid-related orphan receptor gamma (ROR-gamma) signaling pathway - cell viability counter screen (AID 1159520)
In short: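 Tet-on ROR gamma CHO cells were given compounds for 2 hr, then doxycycline hyclate at 1 uM final, and incubated 16 hr at 37 C. Viability was measured as ATP content by CellTiter-Glo luminescence.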

[13] = biological target: Nuclear receptor ROR-gamma (Homo sapiens) (UniProt P51449); test: qHTS assay to identify small molecule antagonists of the retinoid-related orphan receptor gamma (ROR-gamma) signaling pathway (AID 1159521)
In short: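 Decreased RORE-driven luciferase luminescence indicates antagonism. Tet-on RORγ CHO cells received compound, then 1 uM final doxycycline 2 h later; signal read after 16 h incubation.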

[14] = qHTS assay to identify small molecule agonists of the AP-1 signaling pathway - cell viability counter screen (AID 1159525; calls by dose curve; also: nearly all actives have a fitted effect of over 55% in size)
In short: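 AP-1-bla ME-180 cells in Opti-MEM with 0.5% dialyzed FBS, compound exposure 5 h at 37 C in 15-point titration. Viability read in the same wells as ATP content by CellTiter-Glo luminescence, normalised to tetra-n-octylammonium bromide and DMSO controls.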

[15] = qHTS assay to identify small molecule agonists of the AP-1 signaling pathway (AID 1159526; calls by dose curve; also: % is scaled to controls: 0 for no effect and ±100 for the full control effect)
[16] = biological target: Peroxisome proliferator-activated receptor delta (Homo sapiens) (UniProt Q03181); test: qHTS assay to identify small molecule agonists of the peroxisome proliferator-activated receptor delta (PPARd) signaling pathway (AID 743212; calls by dose curve; also: % is scaled to controls: 0 for no effect and ±100 for the full control effect)
Chain of Peroxisome proliferator-activated receptor delta (Homo sapiens) (Q03181 whole entry, looked up): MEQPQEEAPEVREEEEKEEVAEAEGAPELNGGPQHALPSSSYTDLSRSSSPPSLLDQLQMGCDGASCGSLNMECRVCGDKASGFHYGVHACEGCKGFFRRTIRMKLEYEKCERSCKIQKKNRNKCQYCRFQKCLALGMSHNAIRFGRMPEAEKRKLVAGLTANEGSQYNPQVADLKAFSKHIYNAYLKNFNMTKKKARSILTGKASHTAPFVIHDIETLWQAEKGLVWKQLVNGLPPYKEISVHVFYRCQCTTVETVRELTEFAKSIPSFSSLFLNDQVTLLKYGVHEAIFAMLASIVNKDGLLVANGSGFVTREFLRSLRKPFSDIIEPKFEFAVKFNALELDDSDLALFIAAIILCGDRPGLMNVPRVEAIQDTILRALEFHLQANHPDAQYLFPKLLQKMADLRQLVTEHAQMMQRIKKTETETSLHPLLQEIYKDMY
In short: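 GeneBLAzer UAS-bla HEK293H cells carrying a PPARδ construct were exposed to compounds at 37 °C. Beta-lactamase activity was read by FRET fluorescence after 2 h at room temperature with LiveBLAzer B/G substrate.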

[17] = biological target: Bile acid receptor (Homo sapiens) (UniProt Q96RI1); test: qHTS assay to identify small molecule antagonists of the farnesoid-X-receptor (FXR) signaling pathway (AID 743217; active = well fitted inhibition curve with a large enough effect in the signal ratio in the repeat runs, not every such curve was filed as active; the % refers to the signal ratio; also: % is scaled to controls: 0 for no effect and ±100 for the full control effect)
Chain of Bile acid receptor (Homo sapiens) (Q96RI1 whole entry, looked up): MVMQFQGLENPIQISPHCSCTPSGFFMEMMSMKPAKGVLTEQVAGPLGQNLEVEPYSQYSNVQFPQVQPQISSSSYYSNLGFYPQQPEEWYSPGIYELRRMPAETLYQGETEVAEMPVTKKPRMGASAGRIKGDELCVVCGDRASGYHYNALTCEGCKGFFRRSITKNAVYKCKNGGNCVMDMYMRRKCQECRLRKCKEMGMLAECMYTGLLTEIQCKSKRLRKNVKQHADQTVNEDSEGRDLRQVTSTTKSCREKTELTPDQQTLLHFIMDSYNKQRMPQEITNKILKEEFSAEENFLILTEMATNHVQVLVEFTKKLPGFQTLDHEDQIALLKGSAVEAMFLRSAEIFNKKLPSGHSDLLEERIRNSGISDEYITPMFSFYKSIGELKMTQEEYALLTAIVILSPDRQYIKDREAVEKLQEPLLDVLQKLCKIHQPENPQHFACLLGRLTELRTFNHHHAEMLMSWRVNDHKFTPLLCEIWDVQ
In short: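 HEK 293T FXR-UAS-bla, 5000 cells/well; compound + CDCA 50 uM final; 16 h, 37 °C; B/G FRET substrate 2 h RT; fluorescence.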

[18] = biological target: Bile acid receptor (Homo sapiens) (UniProt Q96RI1); test: qHTS assay to identify small molecule agonists of the farnesoid-X-receptor (FXR) signaling pathway (AID 743220; active = well fitted activation curve with a large enough effect in the signal ratio in the repeat runs, not every such curve was filed as active; the % refers to the signal ratio; also: % is scaled to controls: 0 for no effect and ±100 for the full control effect)
In short: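 Beta-lactamase reporter under UAS control in GeneBLAzer FXR HEK 293T cells (5000/well) measured with LiveBLAzer FRET substrate after 2 h at room temperature. Compound exposure lasted 16 h at 37C.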

[19] = biological target: Peroxisome proliferator-activated receptor delta (Homo sapiens) (UniProt Q03181); test: qHTS assay to identify small molecule antagonists of the peroxisome proliferator-activated receptor delta (PPARd) signaling pathway (AID 743215; active = well fitted inhibition curve with a large enough effect in the signal ratio in the repeat runs, not every such curve was filed as active; the % refers to the signal ratio)
In short: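 Read-out is beta-lactamase FRET fluorescence, measured 2 h after substrate addition at room temperature. Beforehand, UAS-bla HEK293H cells carrying the PPARd reporter were exposed to compounds with L165041 at 300 nM final for 17 h at 37 C.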

CCOC(=O)CC(O)(CC(=O)OCC)C(=O)OCC
inactive: Potency [1] | Potency [2] | Potency [3] | Potency [4] | outcome [5] | outcome [6] | outcome [7] | outcome [8] | outcome [9] | outcome [10] | outcome [11] | Potency [12] | Potency [13] | outcome [14] | Potency [15]

C=CC(O)CCCCC (stereo unspecified)
inactive: Potency [1] | Potency [16] | Potency [2] | outcome [17] | Potency [3] | outcome [18] | Potency [4] | outcome [5] | outcome [7] | outcome [8] | outcome [9] | outcome [10] | outcome [11] | Potency [12] | Potency [13] | outcome [14] | Potency [15]

CC1=CC(=C(c2ccc(N)cc2)c2ccc(N)cc2)C=CC1=N
inactive: activation [16] -0.0637% [at 5.95 µM] | viability change, negative = cytotoxic [2] -32.9% [at 6.26 µM] | ratio activity, negative = inhibition [19] -10.9% [at 6.26 µM] | viability change, negative = cytotoxic [3] -22.2% [at 5.95 µM] | activity change, negative = cytotoxicity [4] -5.62% [at 5.95 µM] | activation [5] -2.54% [at 6.01 µM] | activity change, negative = cytotoxicity [7] -18.2% [at 5.95 µM] | activity, negative = cytotoxic [9] 11% [at 6.95 µM] | activation [10] -5.36% [at 6.95 µM] | activity change, negative = cytotoxicity [11] -9.14% [at 6.95 µM] | activity, negative = cytotoxicity [12] -12.6% [at 8.39 µM] | activity change, negative = inhibition [13] -15.2% [at 8.39 µM] | viability change, negative = cytotoxic [14] 23.5% [at 6.97 µM] | activation [15] -9.58% [at 6.97 µM]

Nc1nc(Cl)nc2c1ncn2[C@H]1C[C@H](O)[C@@H](CO)O1
inactive: Potency [1] | Potency [2] | outcome [19] | Potency [3] | Potency [4] | outcome [5] | outcome [6] | outcome [7] | outcome [8] | outcome [9] | outcome [10] | outcome [11] | Potency [12] | Potency [13] | outcome [14] | Potency [15]

CCCCCCCCC(=O)OCC(C)OC(=O)CCCCCCCC (stereo unspecified)
inactive: Potency [1] | Potency [16] | Potency [2] | outcome [19] | Potency [3] | Potency [4] | outcome [5] | outcome [6] | outcome [7] | outcome [8] | outcome [9] | outcome [10] | outcome [11] | Potency [12] | Potency [13] | outcome [14] | Potency [15]

C=C(C)C(=O)OCCCCCCCCCCOC(=O)C(=C)C
inactive: Potency [1] | Potency [16] | Potency [2] | outcome [19] | outcome [17] | Potency [3] | Potency [4] | outcome [5] | outcome [6] | outcome [7] | outcome [8] | outcome [9] | outcome [10] | outcome [11] | Potency [12] | Potency [13] | Potency [15]

CC1(C)C(=O)NC(=O)N1CO
inactive: Potency [1] | Potency [16] | Potency [2] | outcome [19] | Potency [4] | outcome [5] | outcome [6] | outcome [7] | outcome [8] | outcome [9] | outcome [10] | outcome [11] | Potency [12] | Potency [13] | outcome [14] | Potency [15]

CC(C)=CCCC(C)C=O (stereo unspecified)
inactive: Potency [1] | Potency [16] | Potency [2] | outcome [17] | Potency [3] | outcome [18] | Potency [4] | outcome [5] | outcome [6] | outcome [7] | outcome [8] | outcome [9] | outcome [10] | outcome [11] | Potency [12] | Potency [13] | outcome [14] | Potency [15]

Nc1cccc2c(=O)[nH][nH]c(=O)c12
inactive: Potency [1] | Potency [16] | outcome [19] | outcome [17] | Potency [3] | outcome [18] | Potency [4] | outcome [7] | outcome [9] | outcome [10] | outcome [11] | Potency [12] | Potency [13] | outcome [14] | Potency [15]

O=c1c2ccccc2oc2ccccc12
inactive: Potency [1] | Potency [4] | outcome [5] | outcome [7] | outcome [8] | outcome [9] | outcome [10] | outcome [11] | Potency [12] | Potency [13] | outcome [14] | Potency [15]

O=C(O)c1cccc(C(=O)O)c1C(=O)O
inactive: Potency [1] | Potency [3] | Potency [4] | outcome [5] | outcome [7] | outcome [8] | outcome [9] | outcome [10] | outcome [11] | Potency [12] | Potency [13] | outcome [14] | Potency [15]

O=C(c1ccc(Cl)cc1)c1ccc(Cl)cc1
inactive: Potency [1] | Potency [16] | Potency [2] | outcome [19] | Potency [3] | outcome [5] | outcome [6] | outcome [7] | outcome [8] | outcome [9] | outcome [10] | outcome [11] | Potency [12] | Potency [13] | outcome [14] | Potency [15]
